Results reported in ChEMBL document CHEMBL3433997, “St. Jude Leishmania screening dataset” (2016).

How the values were obtained:
Format in all cases: functional
[1] = target: Solute carrier family 2, facilitated glucose transporter member 1 (Homo sapiens) (UniProt P11166); assay: ST_JUDE_LEISH: Cytotoxicity at 2uM final concentration against transgenic Leishmania Mexicana promastigotes LmGLUT1 that are glucose transport deficient and complemented with the human glucose transporter GLUT1. Activity is measured by DNA content using SYBR green in vitro
Solute carrier family 2, facilitated glucose transporter member 1 (Homo sapiens), sequence (P11166 whole entry): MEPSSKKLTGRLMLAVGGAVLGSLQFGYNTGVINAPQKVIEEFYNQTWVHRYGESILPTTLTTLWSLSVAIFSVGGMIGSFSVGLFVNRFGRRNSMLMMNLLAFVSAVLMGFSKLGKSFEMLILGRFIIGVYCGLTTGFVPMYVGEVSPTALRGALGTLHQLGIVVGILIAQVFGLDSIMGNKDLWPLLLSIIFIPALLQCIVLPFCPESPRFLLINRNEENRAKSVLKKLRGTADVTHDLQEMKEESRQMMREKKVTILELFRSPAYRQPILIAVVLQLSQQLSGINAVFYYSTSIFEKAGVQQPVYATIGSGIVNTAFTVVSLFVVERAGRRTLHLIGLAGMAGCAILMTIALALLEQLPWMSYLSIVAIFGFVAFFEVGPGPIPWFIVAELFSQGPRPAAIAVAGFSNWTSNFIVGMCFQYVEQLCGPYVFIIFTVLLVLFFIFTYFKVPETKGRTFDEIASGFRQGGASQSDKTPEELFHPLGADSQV

[2] = target: Hexose transporter 1 (Plasmodium falciparum) (UniProt O97467); assay: ST_JUDE_LEISH: Cytotoxicity at 2uM final concentration against transgenic Leishmania Mexicana promastigotes LmPfHT that are glucose transport deficient and complemented with the Plasmodium falciparum hexose transporter. Activity is measured by DNA content using SYBR green in vitro
[3] = target: Glucose transporter (Leishmania mexicana) (UniProt O61059); assay: ST_JUDE_LEISH: Cytotoxicity at 2uM final concentration against transgenic Leishmania Mexicana promastigotes LmGT2 that are glucose transport deficient and complemented with the L. Mexicana glucose transporter 2. Activity is measured by DNA content using SYBR green in vitro

Structure (SMILES)	inhibition [1]	inhibition [2]	inhibition [3]
O=C(Nc1ccc(-c2nc3ccccc3[nH]2)cc1)c1ccc(Cl)s1	3.19%	2.35%	1.71%
COc1ccc(COc2cc(NCCCN)nc3ccccc23)cc1	4.66%	6.16%	4.46%
COc1cc2nc(N3CCC(CNC(=O)c4ccc(-c5ccc(C(=O)N(C)C)cc5)cc4)CC3)nc(N)c2cc1OC	1.96%	0.11%	1.75%
CCCN(CCCCCCN(CCC)CCc1ccc(O)c(O)c1)CCc1ccc(O)cc1	9.55%	12%	10.8%
COc1ccc2nccc([C@H](O)CN3CCC(NCc4nc5cccc(F)c5[nH]4)CC3)c2c1	3.63%	1.1%	2.36%
O=c1cc(NCCCCNCc2ccc(Br)c(Br)c2)[nH]c2ccccc12	0.91%	0.5%	-4.13%
Cc1cccc(Nc2nccc(NCC(O)c3cccc(C(F)(F)F)c3)n2)c1 (centres undefined)	7.67%	7.59%	2.59%
O=S(=O)(c1ccc(OCc2ccc(Cl)cc2)cc1)c1cc2c(cc1OCc1ccccc1)CCN(C1CCC1)CC2	7.19%	4.84%	7.79%
CC(=O)c1sc2ccccc2c1O	-1.09%	-1%	1.24%
Cc1noc(C)c1-c1cccc(CNCc2ccc(-c3ccc(-c4nc5cc(F)ccc5[nH]4)cc3)cc2)c1	8.14%	6.89%	3.46%
CCCCCn1c(Sc2ccc(C#N)c([N+](=O)[O-])c2)nnc1-c1cccc(Cl)c1	5.58%	6.17%	-0.77%
CCN(CC)CCCNc1c2ccccc2nc2ccccc12	23.4%	22.3%	16.5%
C=CCc1cc(Br)ccc1OCCCOc1c(C)nc(N)nc1N	73.6%	76%	57%
Cc1cc(N2CCCC2)nc(Nc2ccc(NC(=O)CC(C)C)cc2)n1	1%	3.11%	2.23%
O=S(=O)(c1c(Cl)cc(Cl)cc1Cl)N1CCCCC(c2ccc(Cl)cc2)=N1	-1.49%	-1.87%	-1.41%
Cc1ccc(F)cc1S(=O)(=O)N1CCCCC(c2ccc(C(F)(F)F)cc2)=N1	7.48%	5.61%	8.34%
O=C(Nc1ccc(Cl)cc1Cl)NC1CCN(CCCCCNC(=O)C2CC2c2ccc(Cl)c(Cl)c2)CC1 (centres undefined)	10.1%	11.3%	9.23%
Fc1ccc2nc(Nc3nc(-c4ccccn4)cs3)sc2c1	20.7%	10.8%	0.2%
